Active and inactive are the calls of the source.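 Rule for the calls, unless noted: active = inhibition above 20% together with a positive visual image hit; inconclusive = visual image hit but inhibition not above 20%; inactive = no visual image hit.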
How the values were obtained:
[1] = inhibitors of TNFa-induced NFkB p65 translocation, primary screen, imaging, HUVEC, MLSMR starter and 10KST1 sets (AID 438); details: HUVEC TNFa-induced p65 nuclear translocation; cell count: measured here: nuclei count (cytotoxicity indicator), at 2.08 µM; inhibition: at 2 µM, stronger effect = higher value, 0% TNFa-plus-vehicle, 100% no-TNFa wells;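 note: compound added about 3h40 before a 20 min TNFalpha stimulation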;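 for inhibition: signal is the nuclear over cytoplasmic p65 intensity ratio per well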
[2] = reduction of polyQ htt aggregates in cells – imaging, exon1htt(103Q)mCFP cells, high-content imaging, primary screen (AID 483;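 active = visual image review flags a hit and inhibition of aggregation exceeds 20%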;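 note: compound exposure lasted 3 days before fixation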;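 for nuclei count: percent of the per-plate median nuclei count of sample wells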); details: exon1htt(103Q)mCFP cell line, aggregate imaging, at 2 µM; inhibition of aggregation: stronger effect = higher value; nuclei count: measured here: cell count, toxicity
[3] = endothelial E-selectin expression blockers – imaging, HUVEC, immunofluorescence, MLSMR starter and 10KST1 sets, primary screen (AID 487;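 active = visually confirmed hit in the image check and inhibition above 20%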;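 for inhibition: signal is fraction of cell area covered by stained E-selectin grains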;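 for nuclei count: 100% = median nuclei count of all wells on the same plate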); details: HUVEC TNFalpha-induced E-selectin immunofluorescence imaging, at 2 µM; inhibition: stronger effect = higher value; nuclei count: measured here: cell number, toxicity
[4] = target: Voltage-gated potassium channel subunit beta-2 (Rattus norvegicus) (UniProt P62483); experiment: inhibitors of rat Kvbeta2 reductase activity – biochemical, NADPH fluorescence, primary screen (AID 622;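 active = fluorescence slope higher than the sample average by over 3 SD, cut at about -0.22 in these data, passing the limit was not always enough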;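 note: slope of raw intensity against log time taken from 70 to 1610 s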); details: recombinant KvBeta, 4-cyanobenzaldehyde reduction, at 10 µM, stronger effect = higher value
[5] = target: Voltage-gated potassium channel subunit beta-2 (Rattus norvegicus) (UniProt P62483); experiment: enhancers of rat Kvbeta2 NADPH turnover – biochemical, NADPH fluorescence, primary screen (AID 623;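 active = NADPH fluorescence slope more negative than the mean of all samples by about 3 SD, 99.7% confidence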;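 note: fluorescence intensity change per second fitted from 20 to 320 s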); details: Recombinant KvBeta, NADPH fluorescence decrease slope, 10 min; at 10 µM; stronger effect = lower value
[6] = target: Alpha-2C adrenergic receptor (Homo sapiens) (UniProt P18825); experiment: compounds altering alpha2C-coupled GIRK flux – cell-based, HEK293 alpha2C/GIRK1/2, thallium flux, primary screen (AID 624;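 active = fluorescence slope after compound addition differing from the mean of all screened samples at 99.7% confidence, in either direction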;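 note: slope of fluorescence ratio to pre-addition baseline per second over 15 to 24 s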); details: thallium flux BTC fluorescence, at 10 µM, actives lie on both sides
[7] = blockers of RIG-like receptor reporter activation – cell-based, Sendai virus stimulus, luciferase, 10K MLSCN set, TLR/RLR signaling modifier project, primary screen (AID 602276;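 active = inhibition at or above 50% at 10 µM; inactive = inhibition below 50%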;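 note: firefly luciferase from ISG56 promoter only with Renilla not read in this screen; 0% = Sendai virus plus DMSO and 100% = medium plus DMSO without virus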); details: HEK293 RL24 IRF3 luciferase reporter, at 10 µM, stronger effect = higher value
[8] = TLR3 IRF3 reporter activation blockers – cell-based, poly I:C stimulus, luciferase, 10K MLSCN set, primary screen (AID 602277;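 active = inhibition of the reporter signal at or above 50%; inactive = inhibition below 50%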); details: HEK293-TLR3 RL24 IRF3 luciferase reporter, at 10 µM, stronger effect = higher value

Chain of Voltage-gated potassium channel subunit beta-2 (Rattus norvegicus) (P62483 whole entry, looked up): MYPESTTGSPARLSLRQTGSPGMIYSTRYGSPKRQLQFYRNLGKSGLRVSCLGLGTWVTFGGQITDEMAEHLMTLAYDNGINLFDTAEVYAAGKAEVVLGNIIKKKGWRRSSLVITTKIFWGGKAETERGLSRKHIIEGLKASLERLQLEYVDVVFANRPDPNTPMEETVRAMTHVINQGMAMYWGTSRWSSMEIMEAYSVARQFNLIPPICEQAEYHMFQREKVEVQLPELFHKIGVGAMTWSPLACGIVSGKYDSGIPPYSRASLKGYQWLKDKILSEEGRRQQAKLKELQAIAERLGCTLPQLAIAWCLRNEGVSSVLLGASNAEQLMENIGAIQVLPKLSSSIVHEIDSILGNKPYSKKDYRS
Chain of Alpha-2C adrenergic receptor (Homo sapiens) (P18825 whole entry, looked up): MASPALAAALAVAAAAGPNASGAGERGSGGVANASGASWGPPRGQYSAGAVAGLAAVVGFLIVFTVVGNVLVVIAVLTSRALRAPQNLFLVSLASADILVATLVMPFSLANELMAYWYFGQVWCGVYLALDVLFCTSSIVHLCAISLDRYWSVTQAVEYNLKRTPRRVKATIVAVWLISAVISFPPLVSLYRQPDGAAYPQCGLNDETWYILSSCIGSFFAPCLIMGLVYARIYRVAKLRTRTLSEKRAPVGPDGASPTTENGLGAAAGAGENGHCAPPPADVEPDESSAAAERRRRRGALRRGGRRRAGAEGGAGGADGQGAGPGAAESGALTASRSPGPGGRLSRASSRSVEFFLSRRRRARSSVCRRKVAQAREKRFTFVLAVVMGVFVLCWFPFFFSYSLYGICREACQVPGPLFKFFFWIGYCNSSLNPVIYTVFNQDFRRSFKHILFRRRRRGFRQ

Compound | cell count [1] | inhibition [1] | inhibition of aggregation [2] | nuclei count [2] [%] | inhibition [3] | nuclei count [3] [%] | fluorescence slope [4] | NADPH fluorescence slope [5] | slope [6] | inhibition [7] | inhibition [8]
Cc1ccc2[nH]c(=O)c(-c3noc(-c4ccncc4)n3)cc2c1 | 474 | -9.1% (inactive) | -82.1% (inactive) | 65 | -51% (inactive) | 93.8 | -0.31 (inactive) | -6e-05 (inactive) | 0.0054 (inactive) | 8.49% (inactive) | 12.4% (inactive)
c1ccc2oc(SCc3cn4ccccc4n3)nc2c1 | 612 | 12.6% (inactive) | 16.1% (inactive) | 99.8 | -30.4% (inactive) | 132 | -0.506 (inactive) | -4.1e-05 (inactive) | 0.00508 (inactive) | -46.4% (inactive) | -151% (inactive)
CCCC(=O)Nc1cc(C)c(NC(=O)c2ccccn2)cn1 | 418 | 13.7% (inactive) | 19.4% (inactive) | 89.7 | -10.2% (inactive) | 110 | -0.606 (inactive) | -5.2e-05 (inactive) | 0.007 (inactive) | 4.7% (inactive) | 11.8% (inactive)
O=C(OCC#CCSc1nc2ccccc2s1)c1ccco1 | 639 | -19.8% (inactive) | -8.9% (inactive) | 116 | -28.5% (inactive) | 100 | -0.471 (inactive) | 2.6e-05 (inactive) | 0.00607 (inactive) | -14.4% (inactive) | -21.9% (inactive)
Cc1cc(NC(=O)COc2cccc(Oc3ccccc3)c2)no1 | 327 | -0.9% (inactive) | -11.4% (inactive) | 80.8 | -61% (inactive) | 106 | -0.375 (inactive) | -7.6e-05 (inactive) | 0.0048 (inactive) | 10.8% (inactive) | 30.5% (inactive)
COc1ccc(NC(=O)COc2ccccc2)c(OC)c1 | 404 | 8.8% (inactive) | -15.2% (inactive) | 106 | 1.1% (inactive) | 108 | -0.418 (inactive) | -4.6e-05 (inactive) | 0.00449 (inactive) | -32.8% (inactive) | -89.1% (inactive)
O=C(O)Cn1nc2ccccc2n1 | 396 | 5% (inactive) | 10.5% (inactive) | 100 | -55.1% (inactive) | 98.8 | -0.4 (inactive) | 1.5e-05 (inactive) | 0.00551 (inactive) | 14.6% (inactive) | 11.8% (inactive)
Clc1ss/c(=N\c2ccccn2)c1Cl | 623 | -6.5% (inactive) | -1.1% (inactive) | 112 | -39.9% (inactive) | 124 | -0.483 (inactive) | -0.000216 (inactive) | 0.0043 (inactive) | -8.89% (inactive) | -24% (inactive)
Cc1ccccc1-c1nc(CS(=O)(=O)CC(=O)NCc2ccc3c(c2)OCO3)c(C)o1 | 676 | -0.6% (inactive) | -60.8% (inactive) | 115 | -6.5% (inactive) | 110 | -0.497 (inactive) | -2.5e-05 (inactive) | 0.0071 (inactive) | 24.2% (inactive) | 17% (inactive)
O=C(CSc1n[nH]c(-c2cccs2)n1)N1CCN(S(=O)(=O)c2ccccc2)CC1 | 785 | 13.3% (inactive) | 4.1% (inactive) | 104 | -77% (inactive) | 140 | -0.639 (inactive) | 3e-05 (inactive) | 0.0053 (inactive) | 17% (inactive) | 28.7% (inactive)
COc1ccc(NC(=O)C2CCCN(S(=O)(=O)c3cccc4cccnc34)C2)cc1OC (stereo not drawn) | 551 | -2.6% (inactive) | -0.5% (inactive) | 104 | -24.3% (inactive) | 109 | -0.559 (inactive) | 8e-06 (inactive) | 0.007 (inactive) | 14.2% (inactive) | 24.7% (inactive)
COc1cc2cc(C(c3nnnn3C3CCCC3)N(C)C3CCCCC3)c(=O)[nH]c2cc1OC (stereo not drawn) | 537 | -13.2% (inactive) | -34.3% (inactive) | 100 | -15.9% (inactive) | 108 | -0.465 (inactive) | -2e-05 (inactive) | 0.007 (inactive) | 12.4% (inactive) | 22% (inactive)
Cc1ccc(S(=O)(=O)N2CCC(C(=O)N3CCC[C@H]3C(=O)NCc3ccccc3)CC2)cc1 | 340 | 3.6% (inactive) | -6.4% (inactive) | 108 | -35% (inactive) | 133 | -0.453 (inactive) | 8.3e-05 (inactive) | 0.00735 (inactive) | 13.5% (inactive) | 23.1% (inactive)
O=C(CN1CCN(Cc2ccccc2)CC1)Nc1ccc(Cl)cn1 | 615 | -12.7% (inactive) | 19.3% (inactive) | 81.8 | -26% (inactive) | 92 | -0.502 (inactive) | -2.1e-05 (inactive) | 0.00402 (inactive) | 17.4% (inactive) | 29.5% (inactive)
COc1ccccc1C1CC(c2ccc(C)cc2)Nc2ncnn21 (stereo not drawn) | 332 | 0.7% (inactive) | -31.6% (inactive) | 109 | -37.9% (inactive) | 119 | -0.425 (inactive) | 4.9e-05 (inactive) | 0.00745 (inactive) | -7.75% (inactive) | -0.278% (inactive)
Cn1nnnc1SCC(=O)N1CCN(c2cccc(Cl)c2)CC1 | 360 | -2.9% (inactive) | 10.8% (inactive) | 94.4 | -206% (inactive) | 115 | -0.619 (inactive) | -2.9e-06 (inactive) | 0.00492 (inactive) | 7.81% (inactive) | 11.3% (inactive)
Cc1cccc(N2C(=O)CC(Sc3nc(C)c4c(n3)CCCC4)C2=O)c1 (stereo not drawn) | 603 | 3.4% (inactive) | -4.5% (inactive) | 105 | 2% (inactive) | 104 | -0.592 (inactive) | -2.5e-05 (inactive) | 0.00308 (inactive) | -11.6% (inactive) | -8.43% (inactive)
CCn1cc(C2Nc3ccccc3C(=O)N2O)c(C)n1 (stereo not drawn) | 428 | 8.8% (inactive) | -27.6% (inactive) | 112 | -66.4% (inactive) | 104 | -0.301 (inactive) | -4.1e-05 (inactive) | 0.0057 (inactive) | -41.1% (inactive) | -70.4% (inactive)
O=C(NCC(=O)N1CCC(N2CCCCC2)CC1)C1CCCCC1 | 505 | -12% (inactive) | 19.9% (inactive) | 91.8 | 10.2% (inactive) | 91 | -0.481 (inactive) | -0.000128 (inactive) | 0.00598 (inactive) | -3.39% (inactive) | 1.58% (inactive)
CC1(C)CC(=O)C2=C(C1)NC(=O)CC2C(=O)NCc1ccc(F)cc1 (stereo not drawn) | 533 | -11.5% (inactive) | -1.8% (inactive) | 86.7 | 3.2% (inactive) | 87.8 | -0.342 (inactive) | -4.7e-05 (inactive) | 0.00523 (inactive) | 7.38% (inactive) | 5.77% (inactive)
O=C(NCCN1C(=O)C2C3C=CC(C3)C2C1=O)N1CCCCC1 (stereo not drawn) | 584 | -7.6% (inactive) | 0.9% (inactive) | 104 | 3.5% (inactive) | 99.5 | -0.604 (inactive) | -3.7e-05 (inactive) | 0.00723 (inactive) | -6.07% (inactive) | 20.6% (inactive)
Cn1nnnc1SCC(=O)NC1CCCCC1 | 228 | 3.4% (inactive) | 20% (inactive) | 84.3 | -0.8% (inactive) | 79.2 | -0.432 (inactive) | 4.4e-07 (inactive) | 0.00705 (inactive) | 5.19% (inactive) | 19.8% (inactive)
O=C(Nc1ccc(Cc2ccc(NC(=O)N3CCOCC3)cc2)cc1)N1CCOCC1 | 494 | -2% (inactive) | 15.7% (inactive) | 61.1 | 30.5% (inactive) | 82.3 | -0.416 (inactive) | -2.3e-05 (inactive) | 0.0036 (inactive) | 0.542% (inactive) | -1.84% (inactive)
Cc1cc2oc(=O)cc(C)c2c(=O)o1 | 411 | -15.8% (inactive) | -0.8% (inactive) | 105 | -2.6% (inactive) | 115 | -0.391 (inactive) | 3.6e-05 (inactive) | 0.00528 (inactive) | -5.14% (inactive) | -17.4% (inactive)
O=C(O)c1ccc(COc2ccc(Cl)cc2)o1 | 262 | -3.3% (inactive) | 10.6% (inactive) | 81 | -24% (inactive) | 88.3 | -0.49 (inactive) | -3e-05 (inactive) | 0.00685 (inactive) | -14.7% (inactive) | -60.9% (inactive)
Cc1csc(NC(=O)c2ccoc2C)n1 | 435 | 1.3% (inactive) | -7.1% (inactive) | 90.7 | 9% (inactive) | 97.9 | -0.534 (inactive) | 2.1e-05 (inactive) | 0.00451 (inactive) | -53.3% (inactive) | -87.5% (inactive)
C=CCOc1ccc(/C(CC)=N/O)c(OC)c1 | 387 | 15.3% (inactive) | -5.5% (inactive) | 54.4 | -29.6% (inactive) | 117 | -0.442 (inactive) | -3.1e-05 (inactive) | 0.00515 (inactive) | -7.92% (inactive) | 0.412% (inactive)
O=C(CN1CCCC1)Nc1ccc(NC(=O)Nc2ccccc2)cc1 | 433 | -5.7% (inactive) | 8.5% (inactive) | 96.4 | -132% (inactive) | 215 | -0.433 (inactive) | 7.1e-05 (inactive) | 0.00831 (inactive) | -33.7% (inactive) | -54.6% (inactive)

Reference: PubChem BioAssay
